# From PubChem BioAssay (NCI)
# “And” between values parts separate entries of the source, which are not always exact repeats. Identical values can stand only once. About 79,000 compounds went through this panel and 15% of them were active in at least one assay; those are over-represented in the sample as a whole. Values without a mark were called inactive. The source made the active and inactive calls. No stated cut-off is given here; in the data, active means growth inhibition above about 70%; inactive means the rest.
# Experiment: NCI Yeast Anticancer Drug Screen. Data for the bub3 strain (AID 167)
# Conditions: S. cerevisiae bub3 mutant strain, at 50.0 µM, active compounds read high
# How it was run: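 Mutant yeast screening strain plus compound; vehicle-treated cultures serve as the 0% inhibition reference.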
row,SMILES,growth inhibition
1,ClCCN(CCCl)c1ccc(C2=Nc3cccc4cccc(c34)N2)cc1,-8.05%
2,COc1cc(Cl)c(OP(=O)(OC)OC)cc1Cl,-1.05%
3,c1ccc(CC[n+]2cccc3ccccc32)cc1,-8.1%
4,CCC1(C(C)c2ccccc2)C(=O)NC(=O)NC1=O (stereo not drawn),16.6%
5,CCCCCCOC(=O)c1ccccc1C(=O)OCCCCCC,-45.2%
6,S=C=Nc1ccccn1,30.6%
7,O=C(CF)[O][Sb]([O]C(=O)CF)([c]1ccccc1)([c]1ccccc1)[c]1ccccc1,16.2%
8,O=C1C=C2c3ccccc3CC(C(=O)O)C2CC1 (stereo not drawn),2.3%
9,Cc1ccc(NC2=NCCS2)cc1Cl,10.2%
10,Nc1ccc([As](O)O)c(C(=O)O)c1,-26.3%
11,CC(=O)OCC12CCC(C)=CC1OC1C(N(C)C)C(O)C2(C)C12CO2 (stereo not drawn),18.4%
12,O=NNc1ccc(Br)cn1,-0.35%
13,COc1ccc2c3c1O[C@H]1C(Br)C=C[C@H]4[C@@H](C2)N(C)CC[C@]314 (stereo partly drawn),29.2%
14,N=C(N)SCc1ccc(Cl)c(Cl)c1 (tested in a mixture with another compound),3.5%
15,C=CC[As](=O)(O)c1ccccc1Cl,98.3% (active)
16,CN(C)S(=O)(=O)N(SC(F)(Cl)Cl)c1ccccc1,99.2% (active)
17,O=NNc1cnccn1,-19% and -18.5%
18,CCC[CH2][Sn]1([CH2]CCC)[O]C(=O)CN=C(C)c2ccccc2[O]1,9.8%
